Results on 40 compounds are retold here after PubChem BioAssay (NCI).

About 83,000 compounds went through this panel and 20% of them were active in at least one assay; those are over-represented in the sample as a whole.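 The test compound was applied at a single concentration to cells in 96-well plates for 48 hours, and percent growth was recorded.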 Values without a mark were called inactive. Activity calls are given as the source filed them.

This assay has as its system ACHN renal. Nature of the assay: NCI-60 one-dose screen, 48 h (100 = growth as untreated, 0 = no growth, -100 = all killed). The settings on record: 10 µM unless noted. The method, then: Growth inhibition of the ACHN human tumor cell line is measured as a screen for anti-cancer activity. Cells are grown in 96 well plates and exposed to the test compound for 48 hours. Compounds are tested at a single concentration, which is 10^-5 M for most compounds. The reported endpoint is percent growth (GI% or GIPRCNT), where numbers from 0 - 100% represent growth inhibition, and numbers from -100% - 0 represent cell death. For example, a value of 40 represents 60% growth inhibition. A value of 0 means no net growth occurred over the course of the experiment. A value of -40 indicates 40% of cells at the beginning of the experiment died by the end of the experiment. A value of -100 means all cells are dead at the end of the experiment.
NCI-60 Human Tumor Cell Lines Screen was performed using the standard one-dose NCI protocol, which is described in more detail at https://dtp.cancer.gov/discovery_development/nci-60/default.htm.
Compounds with GIPRCNT values below 10 were considered active. Activity score was based on GIPRCNT using the following formula: […]
Score is 0 for GIPRCNT values of 100 or above, 50 for GIPRCNT values of 0, and 100 for GIPRCNT values of -100.
`N#Cc1c(N)nc2c(c1N)C(c1ccc(F)cc1)c1ccc(N)cc1O2` (stereo not given): the growth is 102%.
In the case of `OC(c1ccccc1)c1nnc(SCc2ccccc2)n1Cc1ccccc1` (stereo not given), the growth was 86.9%.
`Nc1ccn(C2O[C@H](CO)[C@@H](O)[C@H]2O)c(=O)n1` (stereo not given in full): the growth is 79.5%.
With `COc1ccc(/C=C2\CCC/C(=C\c3ccc(OC)c(OC)c3)C2=O)cc1OC`, the growth was 8.29% (active).
On to `COc1ccc2sc(N(Cc3cccnc3)C(=O)c3ccc(C#N)cc3)nc2c1`, for which the growth was 91.2%.
Then `CCCCCCCCCCOC(=O)c1ccccc1C(=O)OCCCC`, with 109%.
On to `COc1ccc(Br)c(/C=C2\SC(=Nc3ccc(O)cc3)NC2=O)c1`, for which the growth is 89.7%.
Next, `O=C(NC1CCCCC1)C(c1cccs1)N(CCc1ccccc1)C(=O)c1ccco1` (stereo not given): 94.6%; `CC(C)Cn1c2c(c(=S)[nH]c1=O)CCC2`: 103%; `COc1ccc(-n2c(C(O)c3ccccc3)n[nH]c2=S)cc1` (stereo not given): 95.5%.
On to `O=C(Cc1ccccc1)NC(c1ccc(Cl)cc1)c1c(O)ccc2ccccc12` (stereo not given), for which the growth was 10.1%.
With `S=C1CCCC(=S)N1`, the growth was 105%.
Turning to `COc1cc(/C=C/C(=O)c2ccc(Nc3nc(NCCO)nc(N4CCOCC4)n3)cc2)cc(OC)c1OC`, the growth is 23.3%.
Next, `Cn1c(=O)n(C)c2cc(CNCCNc3ccnc4cc(Cl)ccc34)ccc21`: 4.21% (active); `CC(C)CCNCC(O)Cn1c2ccccc2c2ccccc21` (stereo not given): 2.8% (active); `O=C(Nc1ccc(N2CCNCC2)cc1)c1[nH]ncc1Nc1cc(C2CC2)ncn1`: 21.4%.
`O=C1c2cc(Br)ccc2Oc2cc([N+](=O)[O-])ccc2N1c1ccc(I)cc1F`: the growth is 99.7%.
Turning to `CCOc1ccc2c(c1)CN(Cc1ccc(Cl)cc1)CO2`, the growth is 33.2%.
As for `O=C(Nc1ccc(I)cc1F)c1cc(F)ccc1O`, the growth is 2.56% (active).
Consider `Cc1ccc(NCCNCC(O)CO)c2c(=O)c3ccccc3sc12` (stereo not given), for which the growth was -46.3% (active).
As for `O=C(CCN1C(=O)c2ccccc2C1=O)Nc1ccc(Cl)cc1`, the growth was 82.2%.
Then `CN(CCc1ccccc1)C(=S)N(C(=O)c1ccc([N+](=O)[O-])cc1)c1ccc(Cl)cc1`, with 106%; and `O=C(Nc1ccc(F)cc1F)c1cc(Br)ccc1O`, with 1.37% (active).
Then `Cc1sc2ncn(CC(=O)Nc3ccc(S(N)(=O)=O)cc3)c(=O)c2c1C`, with 103%; and `Cn1nc(C(F)(F)F)c(-c2ccc(Cl)c(C(F)(F)F)c2)c1-c1ccc(OCc2ccc(Cl)cc2)cc1O`, with 5.21% (active).
For the compound `CCOc1cccc(/C=N/NC(=O)C(=O)Nc2cccc(C(F)(F)F)c2)c1O`, the growth was 16.6%.
For the compound `COc1ccc(N)c(-c2cc3c(c4c2[nH]c2ccc(OC)cc24)CCCC3)c1`, the growth is 89.4%.
Turning to `CN1C(=O)N(C)C2(c3ccccc3)OC(=S)NC12c1ccccc1` (stereo not given), the growth was 95.7%.
`CCCCC1COc2cccc3c2N1C=C/C3=C\C(=O)N(C)c1ccccc1` (stereo not given): the growth was 68.9%.
For `FC(F)(F)c1cccc(Nc2nc(-c3ccccc3)nc3ncccc23)c1`, the growth is 76.2%.
On to `O=C1C(Cl)=C(NCc2ccco2)C(=O)c2ccccc21`, for which the growth was 93.8%.
For the compound `CCN(CCO)CCNc1ccc(C)c2sc3cc(Cl)ccc3c(=O)c12`, the growth was 7.81% (active).
Then `COc1cc(C(=O)O/N=C(\N)Cc2cccc3ccccc23)cc(OC)c1OC`, with 42.9%; and `COc1ccc(-c2nnc(COc3ccc(C(=O)/C=C/c4ccco4)cc3)o2)cc1`, with 85.9%.
Then `COc1cc(/C=C2\Oc3cc(OCCCN4CCCC4)ccc3C2=O)cc(OC)c1`, with -45.4% (active).
Take `O=C(CN1C(=O)/C(=C\c2ccc(Cl)cc2)SC1=S)Nc1ncc(Cc2ccc(Cl)cc2)s1`: the growth was 103%.
With `N#CC(C#N)=Cc1c(-c2ccccc2)[nH]c2ccccc12`, the growth was 65.5%.
For the compound `COC(=O)c1c2c(c(C)[n+]([O-])c1C)C(=O)C(NCc1ccc(F)c(F)c1)=CC2=O`, the growth is 22.1%.
Then `COc1ccc(-c2nsc3c2NC(=O)CC3c2ccc3c(c2)OCCO3)cc1` (stereo not given), with 46%.
Next, `CNCCNc1nc2ccccc2c2c(=O)c3cccc(OC)c3sc12`: 12.5%.
